In PubChem BioAssay AID1159580 (chemical genetic matrix, 2015):
Out of some 5,500 compounds screened, about 2,000 (36%) were called active. Roughly 18% stayed inconclusive and do not appear here. No stated cut-off is given here; in the data, active means normalized growth mostly below about 0.91 (no sharp cut-off); inconclusive means no clear call, values can overlap the other calls; inactive means mostly above about 0.92. Some of the results follow.

Experiment: chemical genetic growth profiling, strain panel (AID 1159580);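 further: tested at 20 µM; growth read once vehicle control cultures reached saturation at 30 °C; 1 = growth at the plate median or of vehicle wells; lower values mean less growth of the strain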
Details: S. cerevisiae deletion strains, growth OD

Measured: normalized growth

NOCC(=O)O
inactive: locus YAL040C, strain CLN3, active compounds read low 0.96 | locus YCL061C, strain MRC1 (second series), active compounds read low 0.985 | locus YDR363W, strain ESC2, active compounds read low 1.01 | locus YER002W, strain NOP16, active compounds read low 0.997 | locus YGR229C, strain SMI1, active compounds read low 0.979 | locus YJR075W, strain HOC1, active compounds read low 1 | locus YNL128W, strain TEP1, active compounds read low 0.977 | locus YNL175C, strain NOP13, active compounds read low 1.01 | locus YNL197C, strain WHI3, active compounds read low 0.993 | locus YNL224C, strain SQS1, active compounds read low 1.04 | locus YNL322C, strain KRE1, active compounds read low 0.998 | locus YOR083W, strain WHI5 (second series), active compounds read low 0.993 | locus YPL055C, strain LGE1, active compounds read low 0.999
